The values below come from PubChem BioAssay (NCATS).

The nature of assay [1]: qHTS Assay for Identification of Small Molecule Agonists for Thrombopoietin (TPO) Signaling Pathway (AID 917). The procedure, abridged: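 Luminescence from a Glycoprotein IIb promoter–driven luciferase reporter served as read-out in murine Ba/F3 cells carrying the human TPO receptor. Cells, deprived of IL-3 overnight, received compounds with 26 pM TPO and were incubated 24 hrs at 37 C.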

Assay [2] addresses Muscarinic acetylcholine receptor M1 (Rattus norvegicus) (UniProt P08482). The assay is described as follows: qHTS Assay for Antagonists of Acetylcholine Muscarinic M1 Receptor: Kinetic Measurement of Intracellular Calcium Response (AID 943). Further: nearly all actives have a fitted effect of over 75% in size. Further: potency means the concentration at half of the fitted maximal effect. On activity change, negative = inhibition: series mostly up to about 35 µM. In short, it runs like this: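 CHO cells expressing rat M1 receptor, Fluo-4 loaded, preincubated 10 min with compound, then stimulated with EC80 carbachol (100 nM final). Kinetic calcium fluorescence over 4 min; response taken as peak over basal signal.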
A general note: In qHTS, concentration-response curves come from the screen itself.

For assay [3] the target is unchanged. The assay is described as follows: qHTS Assay for Antagonists of Acetylcholine Muscarinic M1 Receptor: Measurement of IP-One Response (AID 944). Further: nearly all actives have a fitted effect of over 75% in size. Further: potency means the concentration at half of the fitted maximal effect. The procedure, abridged: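 CHO cells stably expressing rat M1, pretreated 10 min with compound, then stimulated 30 min with carbachol at EC80 (200 nM) in LiCl-containing buffer pH 7.4; IP1 accumulation read by HTRF competition (665/620 nm).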

The target of assay [4] is Cytochrome P450 3A4 (Homo sapiens) (UniProt P08684). The assay is described as follows: qHTS Assay for Inhibitors and Substrates of Cytochrome P450 3A4 (AID 884). Further: nearly all actives have a fitted effect of over 50% in size. Further: potency means the concentration at half of the fitted maximal effect. On activity change, negative = inhibition: series mostly up to about 57 µM. In short, it runs like this:
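20 nM human CYP3A4 with 25 uM Luciferin-PPXE (at KM) in 200 mM KPO4, preincubated 10 min with compound; NADPH regeneration started a 60 min RT reaction. Luciferin detected by luminescence, normalized to 57 uM ketoconazole as full inhibition.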

For assay [5] the target is unchanged. The assay is described as follows: qHTS Assay for Activators of Cytochrome P450 3A4 (AID 885). Further: nearly all actives have a fitted effect of over 65% in size. Further: potency means the concentration at half of the fitted maximal effect. In short, it runs like this: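 Signal was normalized against complete inhibition by 57 uM ketoconazole. The reaction used 20nM CYP3A4 with 25uM Luciferin-PPXE, 10-min compound preincubation and a 60-min NADPH-supported step at RT.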
For assay [6], the target named is Cytochrome P450 2C9 (Homo sapiens) (UniProt P11712). Description: qHTS Assay for Inhibitors and Substrates of Cytochrome P450 2C9 (AID 883). Further: nearly all actives have a fitted effect of over 60% in size. In short, it runs like this: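 10nM CYP2C9 + 100uM Luciferin-H (=KM), 25mM KPO4; cpd 10 min 37C; NADPH regen, 60 min 37C; stop/detect with P450 Glo-Buffer 20 min; luminescence. Norm. to 57uM sulphaphenazole as full inhibition.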

The target of assay [7] is Cytochrome P450 2D6 (Homo sapiens) (UniProt P10635). Description: qHTS Assay for Inhibitors and Substrates of Cytochrome P450 2D6 (AID 891). Further: potency means the concentration at half of the fitted maximal effect; nearly all actives have a fitted effect of over 60% in size. In short, it runs like this: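 Human CYP2D6 (5 nM) with 30 uM Luciferin-ME EGE (at Km) in 100 mM KPO4, compound preincubated 10 min, then NADPH regeneration system for 60 min at room temperature. Luciferin read by luminescence; normalized to 1.43 uM quinidine.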

The target in assay [8] is Cytochrome P450 2C19 (Homo sapiens) (UniProt P33261). Description: qHTS Assay for Inhibitors and Substrates of Cytochrome P450 2C19 (AID 899). Further: nearly all actives have a fitted effect of over 60% in size. In short, it runs like this: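 Luminescent read-out of luciferin formed from Luciferin-H EGE (10uM, equal to KM). Enzyme 5nM in 50mM KPO4; compound added, 10 min at 37C, then NADPH regenerating system for 60 min at 37C. Full inhibition defined by 57uM ketoconazole.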

Assay [9] can be described thus: qHTS Assay for Identification of Small Molecule Antagonists for Thrombopoietin (TPO) Signaling Pathway (AID 918). Further: potency means the concentration at half of the fitted maximal effect; nearly all actives have a fitted effect of over 60% in size. Conditions: TPO-dependent cell signaling reporter, antagonist mode. The procedure, abridged:
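Murine Ba/F3 cells expressing human TPO receptor and a Glycoprotein IIb promoter-luciferase reporter, IL-3-starved overnight, treated with compound plus TPO at EC50 (26 pM final). After 24 h at 37 C, luminescence read to detect inhibitors.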

Assay [10] can be described thus: qHTS Assay for Identification of Small Molecule Agonists for Hypoxia Response Element Signaling Pathway (AID 914; active means well fitted activation curve with a large enough effect in the signal ratio, with a control signal flat, not every such curve was filed as active; the % refers to the signal ratio). To be noted: ME-180 HRE-bla reporter, beta-lactamase ratio, CoCl2, 17 h; activation: active compounds read high. In short, it runs like this:
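HRE-bla ME-180 cells, overnight plating in Opti-MEM with 0.5% dialyzed FBS; cpd titration + EC50 CoCl2, 17 h, 37 degrees Celsius; CCF4 2.5 h RT; 460/530 nm ratio; AC50.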

The target in assay [11] is Tyrosyl-DNA phosphodiesterase 1 (Homo sapiens) (UniProt Q9NUW8). The assay is described as follows: Confirmation Assay for Inhibitors of Tyrosyl-DNA Phosphodiesterase (TDP1) (AID 489007). Further: potency means the concentration at half of the fitted maximal effect; nearly all actives have a fitted effect of over 40% in size. Conditions: recombinant human TDP1 enzymatic activity, dose-response. In short, it runs like this: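 Recombinant human Tdp1 (1 nM final), expressed in E. coli, preincubated 15 min with compound. Then 15 nM 5'-biotin/3'-phosphotyrosine-FITC DNA substrate added for 5 min at room temperature. AlphaScreen beads (10 ug/ml) added for 10 min; cleavage gives signal loss.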

Assay [12] can be described thus: qHTS Assay for Identification of Small Molecule Antagonists for NFkB Signaling Pathway (AID 895; active means well fitted inhibition curve with a large enough effect in the signal ratio, with a control signal flat, not every such curve was filed as active; the % refers to the signal ratio). The procedure, abridged: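 ME-180 NFkB-bla cells (beta-lactamase under NFkB response element), plated overnight, treated with compound then 10 pM TNF alpha (about EC50) for 5 hrs at 37 C. LiveBLAzer FRET read at 460/530 nm emission, 405 nm excitation.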
For assay [13], the target named is Cytochrome P450 2D6 (Homo sapiens) (UniProt P10635). The assay is described as follows: Cytochrome P450 family 2 subfamily D member 6 (CYP2D6) small molecule antagonists: luciferase biochemical (cell-free) qHTS assay (AID 1645840; active means well fitted curve in the direction sought with a large enough effect in the repeat runs; an effect the other way counts as inactive or inconclusive; further: nearly all actives have a fitted effect of over 55% in size; further: potency means the concentration at half of the fitted maximal effect; on activity change, negative = inhibition: series mostly up to about 57 µM). In short, it runs like this: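 P450-Glo luminescent screen: recombinant CYP2D6 enzyme–proluciferin substrate mix preincubated with compound 10 min at room temperature, then NADPH regeneration added for 1 h at room temperature. Detection reagent added for 20 min; luciferin light read as relative luminescence units.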

Assay [14] has as its target Cytochrome P450 2C9 (Homo sapiens) (UniProt P11712). Description: Cytochrome P450 family 2 subfamily C member 9 (CYP2C9) small molecule antagonists: luciferase biochemical (cell-free) qHTS assay (AID 1645842; active means well fitted curve in the direction sought with a large enough effect in the repeat runs; an effect the other way counts as inactive or inconclusive; further: potency means the concentration at half of the fitted maximal effect; nearly all actives have a fitted effect of over 55% in size). The procedure, abridged:
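Luminescence, after 20 min with luciferin detection reagent, reflected CYP2C9 turnover during a 1 h NADPH-driven reaction at 37C. Enzyme-substrate mix contained 0.4% bovine serum albumin and was preincubated with compound 10 min at room temperature.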

In assay [15] the target is Lysosomal acid glucosylceramidase (Homo sapiens) (UniProt P04062). The assay is described as follows: Glucocerebrosidase-p2 (AID 348; in the data active means potency below about 10 µM; further: potency means the concentration at half of the fitted maximal effect). Conditions: purified GBA, blue fluorogenic substrate, 40 min. In short, it runs like this: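 Compounds titrated from 0.6 nM upwards against 0.2 nM enzyme in pH 5.9 citric acid/KH2PO4, taurocholate, tween-20; blue fluorogenic substrate 80 uM, 40 min room temperature, stopped and read Ex 365/Em 440 for AC50.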

The nature of assay [16]: Confirmation and Secondary Assay for Modulators of Hemoglobin Beta Chain Splicing at IVS2 654 locus (AID 910).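 Further: HeLa cells stably carrying EGFP split by mutant beta-globin IVS2-654 intron.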 The procedure, abridged: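 HeLa cells stably expressing EGFP interrupted by β-globin IVS2-654 intron, seeded overnight in Opti-MEM/2% FCS, then treated 2 days at 37 °C. Restored splicing read as total peak GFP intensity per well by laser scanning cytometry (488 nm excitation, 500–520 nm emission); 500 nM antisense PNA as control.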

Assay [17] can be described thus: Confirmation and Secondary Assay for Modulators of Hemoglobin Beta Chain Splicing at IVS2 705 locus (AID 930).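 Further: HeLa cells stably expressing the EGFP-705 splicing reporter; GFP fluorescence per well restored by corrected splicing of the IVS2-705 intron in EGFP; series mostly up to about 46 µM.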 In short, it runs like this: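 Read-out: total peak GFP fluorescence per well (488 nm excitation, 500-520 nm emission) by laser-scanning cytometry. Cells: HeLa EGFP-705 splicing reporter, 2 days compound exposure in Optimem/2% FCS.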

Molecules are shown by their SMILES. Values joined by “and” are separate entries in the source; they are usually repeats but may differ in a detail not shown here. Identical values can stand only once. Values without a mark were called inactive. Inconclusive results are not listed. Where a call stands in place of a potency, no number is given. Active and inactive are the calls of the source. Unless noted, the call rests on the fitted dose curve; in most records, active means well fitted curve in the direction sought with a large enough effect; inconclusive means small, poorly fitted or top-dose-only effect, or another doubt; inactive means no such curve, though single readings can be large; an effect the other way counts as inactive or inconclusive.

Muscarinic acetylcholine receptor M1 (Rattus norvegicus), sequence (P08482 whole entry, looked up): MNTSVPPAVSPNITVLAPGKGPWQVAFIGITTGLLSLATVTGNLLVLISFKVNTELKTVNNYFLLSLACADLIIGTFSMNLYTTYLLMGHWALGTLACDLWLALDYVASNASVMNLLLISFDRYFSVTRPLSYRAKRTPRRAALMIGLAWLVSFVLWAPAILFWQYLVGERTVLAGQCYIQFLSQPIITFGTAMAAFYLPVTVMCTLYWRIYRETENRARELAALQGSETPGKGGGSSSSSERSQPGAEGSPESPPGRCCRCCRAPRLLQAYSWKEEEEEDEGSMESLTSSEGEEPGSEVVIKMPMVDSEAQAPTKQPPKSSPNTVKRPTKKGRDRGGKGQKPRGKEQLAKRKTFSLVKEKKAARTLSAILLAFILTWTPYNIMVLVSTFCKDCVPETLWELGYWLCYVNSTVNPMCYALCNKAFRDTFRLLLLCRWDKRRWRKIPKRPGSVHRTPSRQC
Cytochrome P450 2D6 (Homo sapiens), sequence (P10635 whole entry, looked up): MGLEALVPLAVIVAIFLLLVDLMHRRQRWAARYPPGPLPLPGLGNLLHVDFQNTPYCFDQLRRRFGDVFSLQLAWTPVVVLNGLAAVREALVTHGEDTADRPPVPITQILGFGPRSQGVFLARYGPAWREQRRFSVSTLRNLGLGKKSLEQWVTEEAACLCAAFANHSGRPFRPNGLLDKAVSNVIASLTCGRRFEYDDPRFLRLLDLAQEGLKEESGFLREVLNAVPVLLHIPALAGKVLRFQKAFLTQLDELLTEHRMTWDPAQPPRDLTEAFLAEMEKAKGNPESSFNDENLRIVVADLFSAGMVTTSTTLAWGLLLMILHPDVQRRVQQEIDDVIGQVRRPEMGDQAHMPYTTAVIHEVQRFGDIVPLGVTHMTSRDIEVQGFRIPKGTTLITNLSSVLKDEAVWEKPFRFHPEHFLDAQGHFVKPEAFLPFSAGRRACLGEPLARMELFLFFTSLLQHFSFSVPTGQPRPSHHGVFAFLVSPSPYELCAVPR
Cytochrome P450 2C9 (Homo sapiens), sequence (P11712 whole entry, looked up): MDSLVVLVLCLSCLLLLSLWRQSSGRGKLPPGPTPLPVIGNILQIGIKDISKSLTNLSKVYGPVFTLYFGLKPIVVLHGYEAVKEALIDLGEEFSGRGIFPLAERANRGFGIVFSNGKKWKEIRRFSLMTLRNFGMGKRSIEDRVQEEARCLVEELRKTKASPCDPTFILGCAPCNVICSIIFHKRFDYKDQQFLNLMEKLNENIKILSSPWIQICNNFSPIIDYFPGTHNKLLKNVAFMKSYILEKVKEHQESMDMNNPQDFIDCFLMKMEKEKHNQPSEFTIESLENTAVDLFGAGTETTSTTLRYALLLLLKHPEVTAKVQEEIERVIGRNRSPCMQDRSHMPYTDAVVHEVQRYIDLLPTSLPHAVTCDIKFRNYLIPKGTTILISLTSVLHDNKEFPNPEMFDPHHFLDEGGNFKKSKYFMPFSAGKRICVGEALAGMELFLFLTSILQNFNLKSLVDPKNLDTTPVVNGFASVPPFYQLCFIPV
Cytochrome P450 3A4 (Homo sapiens), sequence (P08684 whole entry, looked up): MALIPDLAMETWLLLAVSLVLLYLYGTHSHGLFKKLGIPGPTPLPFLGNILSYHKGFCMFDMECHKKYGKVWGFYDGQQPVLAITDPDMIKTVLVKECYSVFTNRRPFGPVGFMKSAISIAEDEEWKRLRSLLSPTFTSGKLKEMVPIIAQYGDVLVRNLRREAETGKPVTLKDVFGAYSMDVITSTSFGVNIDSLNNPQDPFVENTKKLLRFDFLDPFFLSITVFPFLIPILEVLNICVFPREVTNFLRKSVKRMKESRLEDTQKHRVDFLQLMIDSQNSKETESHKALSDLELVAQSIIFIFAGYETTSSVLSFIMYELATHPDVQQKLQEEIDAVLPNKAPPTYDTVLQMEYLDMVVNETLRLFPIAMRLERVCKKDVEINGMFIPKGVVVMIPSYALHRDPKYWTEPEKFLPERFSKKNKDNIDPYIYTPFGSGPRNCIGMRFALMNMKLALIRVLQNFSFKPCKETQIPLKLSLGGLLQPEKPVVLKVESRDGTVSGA
Cytochrome P450 2C19 (Homo sapiens), sequence (P33261 whole entry, looked up): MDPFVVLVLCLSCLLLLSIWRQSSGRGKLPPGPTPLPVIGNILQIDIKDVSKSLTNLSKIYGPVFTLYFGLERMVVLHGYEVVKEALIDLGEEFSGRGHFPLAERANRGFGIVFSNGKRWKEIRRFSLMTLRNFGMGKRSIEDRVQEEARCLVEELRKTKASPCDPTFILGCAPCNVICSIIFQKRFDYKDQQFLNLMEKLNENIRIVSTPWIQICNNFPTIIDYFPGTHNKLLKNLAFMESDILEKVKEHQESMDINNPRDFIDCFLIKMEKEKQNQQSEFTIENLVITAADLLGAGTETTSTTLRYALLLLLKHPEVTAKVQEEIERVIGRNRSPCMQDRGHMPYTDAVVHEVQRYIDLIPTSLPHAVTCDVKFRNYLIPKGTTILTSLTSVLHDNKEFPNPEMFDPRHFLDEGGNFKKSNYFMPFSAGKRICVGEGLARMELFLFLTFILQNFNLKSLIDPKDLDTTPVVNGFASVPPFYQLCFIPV
Lysosomal acid glucosylceramidase (Homo sapiens), sequence (P04062 whole entry, looked up): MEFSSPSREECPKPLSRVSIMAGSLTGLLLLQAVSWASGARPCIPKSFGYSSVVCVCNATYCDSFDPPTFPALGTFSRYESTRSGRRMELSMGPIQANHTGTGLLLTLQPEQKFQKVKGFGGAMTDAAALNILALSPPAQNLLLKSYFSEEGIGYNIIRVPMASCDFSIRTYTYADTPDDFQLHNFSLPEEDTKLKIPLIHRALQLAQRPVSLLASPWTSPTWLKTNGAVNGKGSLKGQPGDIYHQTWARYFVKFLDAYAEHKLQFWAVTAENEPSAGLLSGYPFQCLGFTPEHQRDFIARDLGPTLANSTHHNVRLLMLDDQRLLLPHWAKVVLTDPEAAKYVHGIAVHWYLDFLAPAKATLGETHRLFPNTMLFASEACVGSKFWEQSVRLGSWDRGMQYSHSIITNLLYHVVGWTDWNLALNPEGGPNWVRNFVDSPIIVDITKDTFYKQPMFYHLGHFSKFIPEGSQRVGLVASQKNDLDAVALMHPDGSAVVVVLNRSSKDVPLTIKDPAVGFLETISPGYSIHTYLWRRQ
Tyrosyl-DNA phosphodiesterase 1 (Homo sapiens), sequence (Q9NUW8 whole entry, looked up): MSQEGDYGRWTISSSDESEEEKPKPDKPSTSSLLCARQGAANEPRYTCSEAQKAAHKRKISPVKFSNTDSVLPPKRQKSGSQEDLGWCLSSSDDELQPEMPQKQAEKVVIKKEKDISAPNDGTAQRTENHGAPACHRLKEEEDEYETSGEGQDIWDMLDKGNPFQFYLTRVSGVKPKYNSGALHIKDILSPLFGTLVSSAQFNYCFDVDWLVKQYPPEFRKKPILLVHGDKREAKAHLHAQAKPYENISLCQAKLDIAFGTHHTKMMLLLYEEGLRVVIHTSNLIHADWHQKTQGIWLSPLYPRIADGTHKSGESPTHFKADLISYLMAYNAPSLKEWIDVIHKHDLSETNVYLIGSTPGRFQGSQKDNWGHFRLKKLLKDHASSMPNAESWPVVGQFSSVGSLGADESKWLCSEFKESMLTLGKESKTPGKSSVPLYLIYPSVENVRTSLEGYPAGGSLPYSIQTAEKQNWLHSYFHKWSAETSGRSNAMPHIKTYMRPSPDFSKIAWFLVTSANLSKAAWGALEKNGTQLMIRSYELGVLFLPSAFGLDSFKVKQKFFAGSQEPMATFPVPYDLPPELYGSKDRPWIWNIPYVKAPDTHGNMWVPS

For the molecule `CC(=O)O[C@@H](C)C[N+](C)(C)C`, the result in assay [1] was inactive. Moreover, the Potency result in [2] and in assay [3] was “inactive” in each case.
Turning to `C/C=C\C(=O)N(CC)c1ccccc1C`, in assay [4], the Potency result is “inactive”. Also, the Potency in [5] was 7.94 µM (active).
As to `CN1[C@@H](CC(=O)c2ccccc2)CCC[C@@H]1C[C@@H](O)c1ccccc1`, the Potency entry in [6] and in assay [8] was “inactive” in each case. For the same molecule, the Potency in assay [7] is 251 nM (active) and 79.4 nM (active) and 10 nM (active). The result in [1] was inactive.
`CCN(CC)CCC[C@H](C)Nc1c2ccc(Cl)cc2nc2ccc(OC)cc12`: in [5], the Potency entry is “inactive”. For the same molecule, the Potency in assay [7] was 199 nM (active) and 126 nM (active); in [9], 10 µM (active).
As to `COc1c(O)cc2c(c1O)[C@@H]1O[C@@H](CO)[C@@H](O)[C@@H](O)[C@@H]1OC2=O`, in assay [10], the activation was 14.6%.
As for `CN(C)[C@H]1C(=O)C(C(=O)NCN2CCCC2)=C(O)[C@]2(O)C(=O)C3=C(O)c4c(O)cccc4[C@@](C)(O)[C@H]3C[C@@H]12`, the Potency in assay [11] is 8.91 µM (active).
Turning to `C[C@@H](C(=O)O)c1cccc(C(=O)c2ccccc2)c1`, the Potency entry in [12] is “inactive”.
As for `CO[C@H]1C[C@@H](O[C@@H]2[C@H](C)[C@H](O[C@@H]3O[C@@H](C)C[C@@H](N(C)C)[C@@H]3O)[C@H](C)C[C@]3(CO3)C(=O)[C@H](C)[C@H](O)[C@H](C)[C@H](C)OC(=O)[C@@H]2C)O[C@@H](C)[C@H]1O`, the Potency result in [5] is “inactive”.
Regarding `C[C@@H](CN(C)C)CN1c2ccccc2CCc2ccccc21`, in assay [5], the Potency result was “inactive”. For the same molecule, the Potency is 5010 nM (active) in assay [7], 0.141 µM (active) in [2] and 0.126 µM (active) in assay [3].
Turning to `CC(C)COC[C@H](CN(Cc1ccccc1)c1ccccc1)N1CCCC1`, the Potency entry in [5], in [2] and in assay [3] was “inactive” each time. Besides, the Potency in assay [7] was 15.8 nM (active). In addition, the outcome in assay [1] was inactive.
On to `CCN(CC)CC#CCOC(=O)[C@@](O)(c1ccccc1)C1CCCCC1`, for which the Potency entry in assay [5] is “inactive”.
With `CN(C)CC[C@@H](c1ccccc1)c1ccccn1`, the Potency entry in [4] and in assay [12] was “inactive” each time. Moreover, the molecule was classed as inactive in [1]. For the same molecule, the figures for the Potency in assay [2] and in [3] were 11.2 µM (active) and 10 µM (active), respectively.
For the molecule `COCCc1ccc(OC[C@H](O)CNC(C)C)cc1`, the Potency result in assay [12] is “inactive”. In addition, the result in [1] was inactive.
`COc1ccc(C[C@@H]2c3cc(OC)c(OC)cc3CC[N@+]2(C)CCC(=O)OCCCCCOC(=O)CC[N@@+]2(C)CCc3cc(OC)c(OC)cc3[C@H]2Cc2ccc(OC)c(OC)c2)cc1OC`: the Potency entry in [5] is “inactive”.
`CN(C)CCO[C@](C)(c1ccccc1)c1ccccn1`: the call in assay [1] was inactive.
On to `CCCN[C@@H](C)C(=O)Nc1c(C)csc1C(=O)OC`, for which the Potency entry in assay [5] is “inactive”.
Turning to `CCN(CC)CCC[C@H](C)Nc1ccnc2cc(Cl)ccc12`, in [1], the result was inactive. Besides, the Potency in [2] is 5.01 µM (active).
As for `CCOC(=O)c1ccc(NC(=O)CSc2nc3c([nH]c4ccccc43)c(=O)n2C)cc1`, the Potency result in [13] is “inactive”. For the same molecule, the Potency in assay [14] was 3.01 µM (active).
As for `CN1CCN(c2ncncc2-c2ccc(N(C)C)cc2)CC1`, the Potency in [15] was more than 11.4 µM. Further, the activity change, negative = inhibition in [6] was 36.5% [at 2.29 µM]. Moreover, the Potency entry in [5] is “inactive”.
In the case of `CC(=O)Oc1cc(OC(C)=O)c2c(c1)OC(c1ccc(OC(C)=O)c(OC(C)=O)c1)C(OC(C)=O)C2` (centres undefined), the Potency in [4] is 31.6 µM (active). The Potency result in assay [5] and in assay [16] was “inactive” throughout. In addition, in assay [17], the result was inactive.
As for `C[C@@](N)(Cc1ccc(O)cc1)C(=O)O`, the Potency result in [4] and in assay [16] was “inactive” each time. The outcome in assay [1] and in [17] was inactive.
Turning to `Cc1ccc(Cn2c(C)c3cnn(CC(=O)NCc4ccccc4)c(=O)c3c2C)cc1`, the results for the Potency in assay [13] and in assay [14] were 9.52 µM (active) and 12 µM (active), respectively.
For the molecule `CC1=C(C(=O)O)N2C(=O)[C@@H](NC(=O)[C@@H](N)c3ccccc3)[C@@H]2SC1`, the Potency result in assay [12] was “inactive”. For the same molecule, the result in assay [1] was inactive.
Turning to `C[N+]1(C)CCC[C@@H](OC(=O)C(O)(c2ccccc2)c2ccccc2)C1`, the Potency entry in [8] is “inactive”.
Regarding `CC1CC2C3CCC4=CC(=O)C=C[C@@]4(C)[C@]3(F)C(O)C[C@]2(C)[C@]1(O)C(=O)CO` (some centres undefined), the Potency entry in assay [16] was “inactive”. The molecule was classed as inactive in assay [17].
As to `CCCN1C[C@H](CSC)C[C@H]2c3cccc4[nH]cc(c34)C[C@@H]21`, the Potency entry in assay [6], in [5] and in assay [8] was “inactive” throughout. Besides, in assay [7], the Potency is 31.6 nM (active).
Turning to `CC(CCC(=O)O)C1CCC2C3C(O)C[C@@H]4CC(O)CC[C@@]4(C)C3CC[C@@]12C` (some centres undefined), the Potency entry in assay [16] was “inactive”. Besides, the molecule was classed as inactive in assay [17].
